F508del corr: F508del CFTR correction, initial screen, CFBE line, single point | 350,000 compounds, 0.36% hits | CFBE cells, YFP halide quenching; stimulated with forskolin plus potentiator P3; % fluorescence drop versus neutral controls | AID 720511, 2013 | activity (quench increase), % at 7.58 µM;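 active = mean added fluorescence quench of at least 8% versus neutral control, with both replicates also reaching 8%; inconclusive = only one of the mean or replicate conditions met; inactive = mean below 8% and not both replicates reaching 8%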;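 note: cells transiently co-express mutant CFTR-F508del with the halide-sensitive YFP; corrector assay measuring rescue of mutant channel to the surface after 24 h compound exposure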
Ecoli rRNA inh: reduced GFP signal of wild-type E. coli, primary screen, bacterial rRNA inhibitor project, GFP/RFP fluorescence, OD600, single point; E. coli WT GFP vs humanized-ribosome RFP mutants, 24 h; active compounds read low; DMSO median 0, no signal -100; GFP signal change (wild-type ribosome), % (no concentration beside the values); 350,000 compounds, 1.6% hits; AID 720706, 2013;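 active = significant combined selectivity score with lowered wild-type GFP, culture density cut under 30%, mutant RFP and density less affected; inactive = any of these conditions unmet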
ARNT TACC3 PPI: disruptors of ARNT/TACC3 protein interaction, primary screen, biochemical, AlphaScreen, single concentration; AlphaScreen His-ARNT PAS-B/GST-TACC3 binding, luminescence; TACC3 fragment carries E629A point mutation; 390,000 compounds, 0.66% hits; Transforming acidic coiled-coil-containing protein 3 (Homo sapiens), Q9Y6A5; inhibition, % at 9.99 µM;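 active = mean inhibition of replicates at least 50% and at least half of replicates each reaching 50%; inconclusive = half or more replicates reach 50% but mean below 50%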
ERAP1 HTS inh: human ERAP1 aminopeptidase inhibitors, primary screen, biochemical, single point, plate reader; Endoplasmic reticulum aminopeptidase 1 (Homo sapiens), Q9NZ08; recombinant ERAP1, Leu-AMC fluorescence, 60 min; inhibition, % at 10.7 µM; 340,000 compounds, 0.15% hits; AID 652197, 2013;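 active = mean replicate inhibition of at least 30%, or all replicates individually reaching that 30% level; inactive = mean below 30% and not every replicate reaching it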
Target sequence (Q9NZ08 whole entry, looked up): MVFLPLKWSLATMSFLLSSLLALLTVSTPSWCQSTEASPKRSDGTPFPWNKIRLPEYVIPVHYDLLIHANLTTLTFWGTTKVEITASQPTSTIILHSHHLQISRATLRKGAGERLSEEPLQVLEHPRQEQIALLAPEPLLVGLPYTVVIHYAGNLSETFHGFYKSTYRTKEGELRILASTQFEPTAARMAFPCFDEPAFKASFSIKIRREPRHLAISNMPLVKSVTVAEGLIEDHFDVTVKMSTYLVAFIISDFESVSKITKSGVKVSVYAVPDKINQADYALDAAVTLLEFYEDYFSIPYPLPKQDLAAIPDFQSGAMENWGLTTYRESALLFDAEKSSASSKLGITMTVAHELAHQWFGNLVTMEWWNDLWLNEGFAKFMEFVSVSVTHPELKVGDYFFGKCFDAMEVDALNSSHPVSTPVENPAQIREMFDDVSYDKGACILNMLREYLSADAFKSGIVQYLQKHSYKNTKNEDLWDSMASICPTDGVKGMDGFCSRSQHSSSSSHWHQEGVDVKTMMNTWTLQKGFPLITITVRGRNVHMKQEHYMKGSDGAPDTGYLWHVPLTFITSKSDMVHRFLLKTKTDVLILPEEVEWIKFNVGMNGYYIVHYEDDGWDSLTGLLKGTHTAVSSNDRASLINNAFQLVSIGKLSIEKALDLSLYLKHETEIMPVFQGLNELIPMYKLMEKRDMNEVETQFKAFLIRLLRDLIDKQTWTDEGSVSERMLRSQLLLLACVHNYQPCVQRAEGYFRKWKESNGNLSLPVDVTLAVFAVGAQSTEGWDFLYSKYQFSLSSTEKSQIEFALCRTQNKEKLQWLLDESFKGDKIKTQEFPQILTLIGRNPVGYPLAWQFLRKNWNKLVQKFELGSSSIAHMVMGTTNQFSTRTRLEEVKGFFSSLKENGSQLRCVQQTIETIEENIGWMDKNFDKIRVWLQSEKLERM
PvdQ inh: P. aeruginosa PvdQ acylase inhibitors, primary screen, biochemical, fluorescence, plate reader and imaging, single point; PvdQ acylase [Pseudomonas aeruginosa LESB58]; purified PvdQ acylase; inhibition, % at 10 µM; 340,000 compounds, 0.063% hits; in the data active = inhibition above about 30%, passing the limit was not always enough; inconclusive = no clear call, values can overlap the other calls
Numbers stand for hits; 0 = inactive; ? = inconclusive; - = no result shown; ! = not active in a repeat. An excerpt weighted towards active compounds, which were near 2.1% of everything screened.

SMILES | F508del corr | Ecoli rRNA inh | ARNT TACC3 PPI | ERAP1 HTS inh | PvdQ inh
CC(Cc1ccccc1)NC(=S)CN1CCCC1=S (stereo not given) | 0 | -21 | 0 | 0 | 0
C[C@H]1CN([C@@H](C)CO)C(=O)c2cc(NC(=O)CCCN(C)C)ccc2O[C@@H]1CN(C)S(=O)(=O)c1ccc(F)cc1 | 0 | 0 | 0 | 0 | -
O=C(C[C@@H]1CC[C@H](NC(=O)Nc2ccc3c(c2)OCO3)[C@@H](CO)O1)NCc1ccc2c(c1)OCO2 | 0 | 0 | 0 | 0 | -
Clc1ccccc1-c1nc2nc3ccccc3nc2n1-c1ccc2c(c1)OCO2 | 0 | -26 | 0 | 0 | 0
O=C(C[N+]1(CC#Cc2ccccc2)CCOCC1)c1ccc(Cl)cc1 | 0 | -24 | 0 | 0 | 0
CNC[C@H]1Oc2ccc(NC(=O)CCN3CCOCC3)cc2C(=O)N([C@@H](C)CO)C[C@@H]1C | 0 | 0 | - | - | -
COc1cccc2sc(N(CCCN(C)C)C(=O)c3ccc(S(=O)(=O)N4CCCc5ccccc54)cc3)nc12 | 0 | 0 | 0 | 0 | 0
COc1ccc(S(=O)(=O)Nc2ccc3c(c2)C(=O)N([C@H](C)CO)C[C@H](C)[C@@H](CN(C)Cc2ccncc2)O3)cc1 | 0 | 0 | 0 | 0 | -
O=C(N/N=C/c1cn(Cc2cccc(F)c2)c2ccccc12)c1cc(O)cc(O)c1 | 0 | -24 | - | 0 | 0
O=C(O)c1cc([N+](=O)[O-])ccc1NCCc1ccccc1 | 0 | -42.1 | 0 | 0 | 0
O=C(N/N=C/c1ccccc1O)C(=O)Nc1ccccn1 | 0 | 0 | 47.7 | 0 | 0
COc1ccc(NC(=O)Nc2ccc3c(c2)C(=O)N(C)C[C@H](OC)[C@@H](C)CN[C@H](C)CO3)cc1 | 0 | 0 | 0 | - | -
c1ccc2c(C3=NNC(=NC4CCCCC4)SC3)c[nH]c2c1 | - | -34 | 0 | 0 | 0
COc1cc(/C=N/NC(=O)c2cc(-c3ccc4c(c3)OCO4)n[nH]2)ccc1O | 0 | -25.6 | 0 | 0 | 0
CCN(C(=O)COC(=O)c1cc(-c2ccc(C)o2)nc2ccccc12)C1CCS(=O)(=O)C1 (stereo not given) | 0 | 0 | 0 | 0 | 0
O=S(=O)(O)c1cccc(N=Nc2c(O)ccc3ccccc23)c1 | 0 | -33.2 | 0 | 0 | 0
COc1cc(C2C3=C(COC3=O)Oc3cc4c(cc32)OCO4)ccc1OC(C)=O (stereo not given) | 0 | 0 | 0 | 0 | 0
Nc1nc(N)nc(-c2ccc([N+](=O)[O-])o2)n1 | 0 | -5.3 | 0 | 0 | 0
O=C1OC(c2ccccc2)Cc2cc(C(=O)N3CCN(c4ccc(F)cc4)CC3)ccc21 (stereo not given) | 0 | -29 | 0 | 0 | 0
O=C(Nc1nc(-c2ccco2)c(-c2ccco2)s1)C1CCC1 | 0 | 0 | 0 | 0 | 0
COc1cc(OC)c2c(-c3cccc(-c4ccc(O)cc4)c3)cc(=O)oc2c1 | 0 | -23.7 | 0 | - | 0
COCCn1c(-c2ccccc2)cnc1N | - | - | 51 | - | 0
C[C@H](C(=O)N(C)C[C@@H]1OCc2ccccc2-c2ccccc2C(=O)N([C@H](C)CO)C[C@H]1C)c1ccccc1 | 0 | 0 | 0 | 0 | -
C[C@@H]1CN([C@@H](C)CO)C(=O)c2cc(-c3ccc(F)cc3)cnc2O[C@H]1CN(C)C(=O)c1ccccc1F | 0 | 0 | 0 | 0 | -
O=C(Nc1cccc(Cl)c1)N[C@@H]1CC[C@H](CCNC(=O)C2CCOCC2)O[C@@H]1CO | 0 | 0 | 0 | 0 | -
SMILES | F508del corr | Ecoli rRNA inh | ARNT TACC3 PPI | ERAP1 HTS inh | PvdQ inh
CCCCSC1(SCCCC)N=C(N)C2(C#N)C(c3ccccc3)NC(C)=CC12C#N (stereo not given) | - | - | 56 | - | 0
Cc1cccc2sc(NNC(=O)c3cc(=O)c4ccccc4o3)nc12 | 0 | 0 | 0 | 0 | 0
O=C(CSc1nnc(-c2cccnc2)o1)Nc1nccs1 | 0 | 0 | 50 | 0 | 0
O=C(CCCN1CCC(O)(c2cccc(C(F)(F)F)c2)CC1)c1ccc(F)cc1 | 8.3 | - | 0 | 0 | 0
CC(C)CC#Cc1cnc2c(c1)C(=O)N([C@H](C)CO)C[C@@H](C)[C@H](CN(C)C(=O)c1cnccn1)O2 | 0 | 0 | 0 | 0 | -
Oc1cc(NCCc2cccnc2)cc2cccnc12 | 0 | 0 | 73 | 0 | 0
O=C(NNC(=O)c1ccc([N+](=O)[O-])o1)c1ccccc1 | - | - | 0 | - | 0
CC(=O)c1cccc(NC(=O)Nc2cnn(Cc3ccc(F)cc3)c2)c1 | 0 | -22 | - | 0 | -
Cc1cc(C)cc(C(=O)NCC(=O)OCc2cc([N+](=O)[O-])cc3c2OCOC3)c1 | 13 | 0 | 0 | 0 | 0
CC(=O)c1cccc(NC(=S)NCCc2ccc(F)cc2)c1 | 0 | 0 | 0 | 0 | 0
CN1C(=O)c2cc(NC(=O)c3cnccn3)ccc2OC[C@@H]2O[C@@H](CC(=O)NCC3CC3)CC[C@H]21 | 0 | 0 | - | 0 | -
CCCCCCSc1cccc(-c2nc3ccc(C)cn3c2NC2CCCCC2)c1 | 0 | 0 | 0 | 0 | 0

High-throughput results deposited in PubChem by Broad Institute.
